biological target: T1, GST-Nv-NF-kB (Ser allele) (Nematostella vectensis, UniProt A7UNT2 2-411); test: protein-binding microarray (PBM); PBM: ~300 nM protein, 6 mM HEPES pH 7.8, 80 mM KCl, 0.5 mM EDTA, 0.5 mM EGTA, 6% glycerol, 35 ng/ul poly-dIdC, 1% milk, 1 h, room temperature; Ap Aiptasia and Nv Nematostella (sea anemones) / Co Capsaspora / Aq Amphimedon (sponge) / Dm Drosophila / Hu human; RHD is the Rel homology domain; high values mean tight binding; conditions: dsDNA, one strand shown
T1 sequence: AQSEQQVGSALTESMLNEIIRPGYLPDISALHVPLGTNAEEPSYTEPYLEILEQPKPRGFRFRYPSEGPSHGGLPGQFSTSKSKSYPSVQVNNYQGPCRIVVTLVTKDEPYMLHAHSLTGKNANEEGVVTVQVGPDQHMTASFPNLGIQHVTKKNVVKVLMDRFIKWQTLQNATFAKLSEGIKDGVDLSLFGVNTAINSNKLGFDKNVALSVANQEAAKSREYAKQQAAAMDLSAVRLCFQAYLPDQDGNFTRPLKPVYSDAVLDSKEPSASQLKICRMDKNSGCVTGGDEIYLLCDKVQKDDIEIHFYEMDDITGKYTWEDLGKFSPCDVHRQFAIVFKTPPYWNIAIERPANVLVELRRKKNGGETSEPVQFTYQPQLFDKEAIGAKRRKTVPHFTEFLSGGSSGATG

Row | Sequence | binding signal [z-score]
1 | CCGATTAACATCAGGGGGAGGGATGATGTTAATCGGGTCTTGATTCGCTTGACGCTGCTG | 4.98
2 | CCGATTAACATCAGGGGGTATTATGATGTTAATCGGGTCTTGATTCGCTTGACGCTGCTG | 6.38
3 | CCGATTAACATCACGTGGGGCGTTGATGTTAATCGGGTCTTGATTCGCTTGACGCTGCTG | 1.01
4 | CCGATTAACATCAGGAAATACCCTGATGTTAATCGGGTCTTGATTCGCTTGACGCTGCTG | 6.46
5 | CCGATTAACATCAGGGGCTTCCATGATGTTAATCGGGTCTTGATTCGCTTGACGCTGCTG | 3.55
6 | CCGATTAACATCAGGCGTTCCCCTGATGTTAATCGGGTCTTGATTCGCTTGACGCTGCTG | 5.77
7 | CCGATTAACATCAAGGGGGGGGATGATGTTAATCGGGTCTTGATTCGCTTGACGCTGCTG | 5.62
8 | CCGATTAACATCAAAGAGCCCCCTGATGTTAATCGGGTCTTGATTCGCTTGACGCTGCTG | 3.77
9 | CCGATTAACATCAGAAGTCCCCCTGATGTTAATCGGGTCTTGATTCGCTTGACGCTGCTG | 6.47
10 | CCGATTAACATCAGTACCGCGAATGATGTTAATCGGGTCTTGATTCGCTTGACGCTGCTG | 1.29
11 | CCGATTAACATCAGGGGGAACACTGATGTTAATCGGGTCTTGATTCGCTTGACGCTGCTG | 6.37
12 | CCGATTAACATCAGAAACCCCCATGATGTTAATCGGGTCTTGATTCGCTTGACGCTGCTG | 6.17
13 | CCGATTAACATCAAGGGGGGAGATGATGTTAATCGGGTCTTGATTCGCTTGACGCTGCTG | 4.86
14 | CCGATTAACATCAGACATGGGAATGATGTTAATCGGGTCTTGATTCGCTTGACGCTGCTG | 1.34
15 | CCGATTAACATCAGAAAAACACCTGATGTTAATCGGGTCTTGATTCGCTTGACGCTGCTG | 4.39
16 | CCGATTAACATCACCGAACCCCCTGATGTTAATCGGGTCTTGATTCGCTTGACGCTGCTG | 5.24
17 | CCGATTAACATCATGCCCGGGAATGATGTTAATCGGGTCTTGATTCGCTTGACGCTGCTG | 1.07
18 | CCGATTAACATCAGGGGACCCCCTGATGTTAATCGGGTCTTGATTCGCTTGACGCTGCTG | 5.69
19 | CCGATTAACATCAAACCACCCCCTGATGTTAATCGGGTCTTGATTCGCTTGACGCTGCTG | 3.66
20 | CCGATTAACATCAGGGGATATACTGATGTTAATCGGGTCTTGATTCGCTTGACGCTGCTG | 5.69

Row | Sequence | binding signal [z-score]
21 | CCGATTAACATCAAACCCCCCCTTGATGTTAATCGGGTCTTGATTCGCTTGACGCTGCTG | 4.97
22 | CCGATTAACATCAAAAATATTCCTGATGTTAATCGGGTCTTGATTCGCTTGACGCTGCTG | 1.03
23 | CCGATTAACATCAAGCTCTAAGGTGATGTTAATCGGGTCTTGATTCGCTTGACGCTGCTG | 1
24 | CCGATTAACATCAAGGGGGGACTTGATGTTAATCGGGTCTTGATTCGCTTGACGCTGCTG | 4.99
25 | CCGATTAACATCACGGGGTTTTCTGATGTTAATCGGGTCTTGATTCGCTTGACGCTGCTG | 5.22
26 | CCGATTAACATCAAAATTCCCGTTGATGTTAATCGGGTCTTGATTCGCTTGACGCTGCTG | 6.44
27 | CCGATTAACATCAAAAATGCCCCTGATGTTAATCGGGTCTTGATTCGCTTGACGCTGCTG | 6.13
28 | CCGATTAACATCAAACCTTCCCCTGATGTTAATCGGGTCTTGATTCGCTTGACGCTGCTG | 5.79
29 | CCGATTAACATCAAAAAATCTCCTGATGTTAATCGGGTCTTGATTCGCTTGACGCTGCTG | 1.5
30 | CCGATTAACATCAAAGCACCCCCTGATGTTAATCGGGTCTTGATTCGCTTGACGCTGCTG | 4.9
31 | CCGATTAACATCAGATAACCCCCTGATGTTAATCGGGTCTTGATTCGCTTGACGCTGCTG | 5.95
32 | CCGATTAACATCACAGCAGTACCTGATGTTAATCGGGTCTTGATTCGCTTGACGCTGCTG | 3.01
33 | CCGATTAACATCAAGAGTCCCCCTGATGTTAATCGGGTCTTGATTCGCTTGACGCTGCTG | 5.78
34 | CCGATTAACATCAAGGGACTTCCTGATGTTAATCGGGTCTTGATTCGCTTGACGCTGCTG | 5.97
35 | CCGATTAACATCAAGGGGGATACTGATGTTAATCGGGTCTTGATTCGCTTGACGCTGCTG | 5.52
36 | CCGATTAACATCATGGGAAGGTTTGATGTTAATCGGGTCTTGATTCGCTTGACGCTGCTG | 1.52
37 | CCGATTAACATCACGGAAAAACCTGATGTTAATCGGGTCTTGATTCGCTTGACGCTGCTG | 1.31
38 | CCGATTAACATCACCTCCCCCCCTGATGTTAATCGGGTCTTGATTCGCTTGACGCTGCTG | 4.34
39 | CCGATTAACATCAGGGGGGGGAATGATGTTAATCGGGTCTTGATTCGCTTGACGCTGCTG | 6.53
40 | CCGATTAACATCAGGGGGAGTACTGATGTTAATCGGGTCTTGATTCGCTTGACGCTGCTG | 5.81
